A short description of assay [1]: compound effects on lung adenocarcinoma cell viability – A549, calcein-AM fluorescence, 48 h, basal, profiling panel (AID 1162). Particulars: higher = more signal.
The nature of assay [2]: compound effects on differentiated 3T3-L1 adipocyte viability – cell-based, 3T3-L1 adipocytes, calcein-AM fluorescence, 48 h, basal, profiling panel (AID 1163). The conditions noted are these: 3T3-L1 adipocytes viability, higher = more signal.
The nature of assay [3]: compound effects on hepatocellular carcinoma cell viability – HepG2, calcein-AM fluorescence, 48 h, basal, profiling panel (AID 1164). Particulars: higher = more signal.
Assay [4] in a line: compound effects on multiple myeloma cell viability – MM1S, calcein-AM fluorescence, 48 h, basal, profiling panel (AID 1165). The conditions noted are these: higher = more signal.
A short description of assay [5]: calcein-AM signal in unstimulated myeloma cells – cell-based, calcein-AM fluorescence, 48 h, PK04 Diversity Set, profiling panel (AID 1166).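 Also: cells grown under basal conditions without added stimulus.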 The conditions noted are these: RPMI8226 myeloma viability, higher = more signal.
The nature of assay [6]: JC-1 mitochondrial signal, unstimulated HepG2 cells – cell-based, JC-1 fluorescence, 24 h, 100 nL compound, profiling panel (AID 1167). The conditions noted are these: HepG2 mitochondrial potential, higher = more signal.
Assay [7] in a line: JC-1 mitochondrial signal, unstimulated adipocytes – cell-based, JC-1 fluorescence, 3T3-L1 adipocytes, 24 h, 100 nL compound, profiling panel (AID 1168). The conditions noted are these: JC-1 mitochondrial fluorescence, higher = more signal, called active from +8 up or from −8 down.
Assay [8] in a line: JC-1 mitochondrial signal, unstimulated myeloma cells – cell-based, JC-1 fluorescence, RPMI8226, 24 h, 100 nL compound, profiling panel (AID 1169). The conditions noted are these: JC-1 mitochondrial potential fluorescence, higher = more signal.
Assay [9] can be described thus: JC-1 mitochondrial signal, unstimulated MM1S myeloma – cell-based, JC-1 fluorescence, 24 h, 100 nL compound, profiling panel (AID 1170). The conditions noted are these: MM1S mitochondrial potential, higher = more signal.
A short description of assay [10]: resazurin metabolic signal in A549 cells – cell-based, resazurin fluorescence, 24 h, PK04 Diversity Set, profiling panel (AID 1171). Particulars: A549 viability, higher = more signal, called active from +8 up or from −8 down.

Active and inactive are the calls of the source.
Also: test concentration not given here.

Take `NCCCCCCNC(=O)[C@@H]1C[C@@H]2C(=O)N[C@@H](CCCCN)C(=O)N2[C@@H]1c1cccc(OCCO)c1`: the z-score is 0.892 in [1]; -0.452 in [2]; 0.514 in assay [3]; 0.835 in [4]; 0.986 in assay [5]; 0.0199 in assay [6]. For the same compound, the z-score was 0.759 (inactive) in [7], -0.639 in assay [8], -0.451 in assay [9] and 0.551 (inactive) in assay [10].

Regarding `O=C1O[C@@H](c2ccccc2)[C@@H](c2ccccc2)N2[C@@H](c3ccc(O)cc3)[C@]3(C(=O)Nc4ccc(C#CC5(O)CCCCCC5)cc43)[C@@H](C(=O)NC[C@H](O)c3ccccc3)[C@H]12`, the z-score in assay [1] was -0.0476; in assay [2], 0.264; in assay [3], -0.181; in assay [4] it was -2.14; in assay [5], -1.31; in [6], -2.14. The z-score in assay [7] was -1.16 (inactive); in assay [8], -0.66; in [9] it was -0.279; in assay [10], 0.119 (inactive).

With `COCCOC(=O)N1C(=O)[C@@]2(c3cc(C#CCCO)ccc31)[C@H](c1ccccc1OCCO)N1[C@H](c3ccccc3)[C@H](c3ccccc3)OC(=O)[C@H]1[C@@H]2C(=O)Nc1nc2ccccc2s1`, the z-score was 0.148 in assay [1]; -0.676 in assay [2]; 0.169 in [3]; -1.11 in [4]; -0.813 in assay [5]; -3.28 in [6]. Moreover, the z-score was -0.192 (inactive) in assay [7], -0.417 in assay [8], -0.998 in assay [9] and 0.854 (inactive) in assay [10].

As for `O=C1N(Cc2ccccc2)c2ccccc2[C@@H]2OC(c3ccc(OCCCO)cc3)=N[C@]12Cc1ccccc1`, the z-score is -1.43 in assay [1]; 1.24 in assay [2]; -1.98 in assay [3]; -3.26 in assay [4]; -4.42 in [5]; -1.11 in assay [6]. Besides, the z-score was 0.983 (inactive) in assay [7], -1.37 in assay [8], -0.884 in assay [9] and -1.72 (inactive) in assay [10].

Consider `C=CCOC(=O)[C@H]1[C@@H]2C(=O)O[C@@H](c3ccccc3)[C@@H](c3ccccc3)N2[C@@H](c2ccc(OCCOC(=O)[C@@H]3C[C@@H]4C(=O)N5CCC[C@H]5C(=O)N4[C@@H]3c3ccc(O)cc3)cc2)[C@]12C(=O)Nc1ccc(I)cc12`, for which the z-score in [1] was -0.455; in [2] it was 0.276; in assay [3] it was 0.018; in assay [4], 0.0967; in assay [5], -0.0749; in assay [6], -1.24. The z-score in assay [7] was 0.88 (inactive); in assay [8], -0.655; in [9], -1.37; in assay [10] it was -0.273 (inactive).

Turning to `CCCCO[C@H]1C[C@H]2C(I)=C[C@@H]1C(=O)[C@]21CO1`, the z-score in assay [1] was -0.788; in assay [2] it was -0.894; in assay [3], -0.534; in assay [4] it was -1.98; in assay [5] it was -1.16; in assay [6] it was -1.39. Moreover, the z-score in [7] was -0.0178 (inactive); in assay [8], 0.432; in assay [9], -0.569; in assay [10] it was 0.0651 (inactive).

Consider `CCOC(=O)C[C@H]1[C@H](OC(=O)c2ccccc2-c2ccccc2)[C@@H](NC(=O)C2CCCCC2)c2cc(OCCCO)ccc2N1C(=O)Cc1ccc(OC)cc1`, for which the z-score in assay [1] was 0.544; in assay [2], 0.744; in assay [3], 0.43; in assay [4], -0.524; in assay [5], -0.593; in [6], 0.908. Moreover, the z-score is -0.388 (inactive) in assay [7], -0.285 in assay [8], -0.663 in [9] and 0.361 (inactive) in assay [10].

Regarding `CC=CC(O)C1C=CC2C(=O)N(c3ccccc3)C(=O)C2N1Nc1ccccc1F` (stereo not given), the z-score in [1] is -1.68; in assay [2] it was -0.161; in assay [3] it was -0.182; in assay [4] it was 0.807; in assay [5], -1.85; in assay [6], -0.866. In addition, the z-score in assay [7] was -0.961 (inactive); in [8], 0.367; in assay [9], -0.254; in assay [10] it was -0.548 (inactive).

Take `CCOC(=O)c1ccc(NC(=O)O[C@H]2[C@H](OC(=O)Nc3ccc4c(c3)OCO4)[C@H](OC(=O)Nc3ccc4c(c3)OCO4)[C@@H](OC)O[C@@H]2CO)cc1`: the z-score is -0.83 in assay [1]; 0.529 in assay [2]; -1.02 in assay [3]; -0.982 in assay [4]; -1.21 in assay [5]; -0.691 in assay [6]. Besides, the z-score was -0.289 (inactive) in [7], -0.576 in assay [8], -1.09 in assay [9] and -0.824 (inactive) in [10].

For the compound `COc1cc(OC)c(C(O)C2C=CC3C(=O)N(C)C(=O)C3N2NC(=O)OC(C)(C)C)cc1Br` (stereo not given), the z-score was 0.521 in assay [1]; -0.23 in [2]; 0.25 in [3]; -0.591 in assay [4]; 0.442 in [5]; -1.05 in [6]. In addition, the z-score is -0.0401 (inactive) in assay [7], 0.0442 in assay [8], 1.18 in assay [9] and -0.503 (inactive) in [10].

For `COC(=O)[C@@]1(Cc2ccc(F)cc2)[C@H]2c3cc(C(=O)N(C)C)n(Cc4cc(F)cc5c4OCOC5)c3C[C@H]2CN1C(=O)c1ccccc1`, the z-score in assay [1] is 0.217; in [2], 0.572; in [3] it was 0.607; in assay [4], -1.25; in assay [5], -1.9; in assay [6] it was 1.76. In addition, the z-score was -0.737 (inactive) in assay [7], -0.74 in assay [8], -0.942 in [9] and -1.8 (inactive) in [10].

Consider `COC(=O)c1cn(C[C@@H](Cc2ccccc2)NC(=O)N[C@H](CO)CCc2oc(C(C)=O)c(C(=O)OC)c2C(=O)OC)nn1`, for which the z-score in [1] was -0.282; in assay [2], 0.53; in assay [3], -0.0248; in assay [4] it was 0.408; in assay [5], 0.206; in assay [6], 0.629. For the same compound, the z-score in assay [7] was 1.09 (inactive); in assay [8] it was -0.0706; in assay [9], 0.962; in assay [10] it was 0.0604 (inactive).

For the compound `N#Cc1ccc(NN2C(C(O)c3ccc(F)cc3)C=CC3C(=O)N(c4ccccc4)C(=O)C32)cc1` (stereo not given), the z-score was -0.518 in assay [1]; -0.877 in assay [2]; 0.211 in assay [3]; -0.453 in assay [4]; -1.33 in assay [5]; -1.58 in assay [6]. Besides, the z-score in assay [7] is -0.311 (inactive); in assay [8], 0.321; in assay [9], 0.153; in assay [10] it was 0.133 (inactive).

Consider `CN(C)C(=O)C1N=C(c2ccc(OCCCO)cc2)N(c2ccccc2)O1` (stereo not given), for which the z-score was 0.676 in assay [1]; -0.214 in assay [2]; 0.411 in [3]; 0.237 in assay [4]; -0.254 in assay [5]; 0.261 in [6]. Besides, the z-score in assay [7] is 0.756 (inactive); in [8] it was -0.0214; in assay [9], -0.911; in assay [10] it was 0.304 (inactive).

Take `CC1CC/C=C\[C@H]2OC34C=CCN(c5ccc(Cl)cc5)C(=O)[C@H]3N(CCCCCO)C(=O)[C@]4(C)C2C(=O)O1` (stereo not given in full): the z-score is -0.0287 in [1]; -0.607 in assay [2]; 0.843 in assay [3]; 0.743 in assay [4]; -0.381 in [5]; -0.197 in assay [6]. Also, the z-score in assay [7] is -0.0396 (inactive); in [8], -0.909; in assay [9], 1.27; in [10], -0.194 (inactive).

These data come from PubChem BioAssay.
